“And” between values parts separate entries of the source, which are not always exact repeats. Identical values can stand only once. Hit rate of the full screen: of about 5,500 compounds, about 2,000 (36%) were called active. About 18% were inconclusive and are not listed. Rule as the data show it: active = normalized growth mostly below about 0.91 (no sharp cut-off); inconclusive = no clear call, values can overlap the other calls; inactive = mostly above about 0.92. The list shows a part of the results.
Experiment: chemical genetic growth profiling, strain panel (AID 1159580);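 also: tested at 20 µM; growth read once vehicle control cultures reached saturation at 30 °C; 1 = growth at the plate median or of vehicle wells; lower values mean less growth of the strain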
Conditions: S. cerevisiae deletion strains, growth OD

Measured: normalized growth

CC(C)Cn1c(=O)n(C)c(=O)c2[nH]cnc21
inactive: locus YAL013W, strain DEP1, hits give low values 0.999 | locus YAL021C, strain ccr4, hits give low values 1.03 and 0.994 | locus YAL026C, strain drs2, hits give low values 1 and 1.03 | locus YAL030W, strain snc1, hits give low values 0.99 and 1 | locus YAL040C, strain CLN3, hits give low values 0.982 | locus YBL061C, strain skt5, hits give low values 0.992 and 1.02 | locus YBR009C, strain hhf1, hits give low values 1.01 and 0.995 | locus YBR021W, strain FUR4, hits give low values 0.966 | locus YBR023C, strain chs3, hits give low values 1 and 1.01 | locus YBR171W, strain sec66, hits give low values 0.998 and 1.03 | locus YBR229C, strain ROT2, hits give low values 0.982 | locus YBR231C, strain swc5, hits give low values 0.989 and 1.01 | locus YBR279W, strain paf1, hits give low values 0.996 and 1 | locus YCL011C, strain gbp2, hits give low values 1.01 and 1 | locus YCL016C, strain dcc1, hits give low values 0.984 and 0.981 | locus YCL029C, strain bik1, hits give low values 0.984 | locus YCL061C, strain MRC1 (second series), hits give low values 0.984 | locus YCL061C, strain MRC1, hits give low values 1 | locus YCL069W, strain vba3, hits give low values 1 | locus YCR088W, strain abp1, hits give low values 1 and 1.01 | locus YDL005C, strain med2, hits give low values 1 and 1.01 | locus YDL035C, strain GPR1, hits give low values 1.01 | locus YDL040C, strain nat1, hits give low values 0.988 and 1.01 | locus YDL074C, strain BRE1, hits give low values 1.03 | locus YDL101C, strain DUN1, hits give low values 0.984 | locus YDL134C, strain PPH21, hits give low values 0.991 | locus YDL185W, strain tfp1, hits give low values 0.988 | locus YDL192W, strain arf1, hits give low values 0.996 | locus YDR001C, strain nth1, hits give low values 1 and 1.01 | locus YDR069C, strain doa4, hits give low values 0.987 and 1.02 | locus YDR101C, strain arx1, hits give low values 0.989 | locus YDR137W, strain rgp1, hits give low values 0.976 and 0.984 | locus YDR150W, strain NUM1, hits give low values 0.998 and 0.994 | locus YDR159W, strain sac3, hits give low values 0.965 and 1.04 | locus YDR162C, strain NBP2, hits give low values 1.03 | locus YDR195W, strain ref2 0.969 and 0.994 | locus YDR297W, strain sur2, hits give low values 0.987 and 1 | locus YDR318W, strain mcm21, hits give low values 0.974 | locus YDR334W, strain swr1, hits give low values 1.04 and 1.03 | locus YDR335W, strain msn5, hits give low values 1.01 | locus YDR363W, strain ESC2, hits give low values 0.991 | locus YDR388W, hits give low values 0.985 | locus YDR392W, strain spt3, hits give low values 1 and 0.935 | locus YDR502C, strain sam2, hits give low values 0.997 | locus YEL003W, strain gim4, hits give low values 1.02 | locus YEL037C, strain rad23, hits give low values 1.02 and 1.01 | locus YEL061C, strain CIN8 (second series), hits give low values 1.03 and 1 | locus YEL061C, strain CIN8, hits give low values 0.995 | locus YER002W, strain NOP16, hits give low values 0.994 | locus YER015W, strain faa2, hits give low values 1.01 and 1 | locus YER016W, strain bim1, hits give low values 0.987 and 1.01 | locus YER110C, hits give low values 0.977 | locus YER111C, strain swi4, hits give low values 0.977 and 1.02 | locus YER155C, strain BEM2 (second series), hits give low values 1.01 | locus YER155C, strain BEM2, hits give low values 0.984 | locus YER167W, strain BCK2, hits give low values 0.964 | locus YFR010W, strain ubp6, hits give low values 1.01 and 1.03 | locus YGL078C, strain dbp3, hits give low values 0.992 | locus YGL086W, strain mad1, hits give low values 0.951 | locus YGL167C, strain pmr1, hits give low values 0.995 and 1.01 | locus YGL173C, strain kem1, hits give low values 1 and 1.02 | locus YGL227W, strain vid30, hits give low values 0.973 and 1.01 | locus YGL240W, strain doc1, hits give low values 1.02 and 1.03 | locus YGL248W, strain PDE1, hits give low values 0.984 | locus YGL253W, strain hxk2, hits give low values 1.01 and 1.04 | locus YGR078C, strain PAC10, hits give low values 1.03 | locus YGR135W, strain pre9, hits give low values 0.998 | locus YGR229C, strain SMI1, hits give low values 1 | locus YGR252W, strain gcn5, hits give low values 0.955 | locus YHR013C, strain ard1, hits give low values 0.972 and 0.993 | locus YHR027C, strain rpn1, hits give low values 0.994 and 1.01 | locus YHR030C, strain SLT2, hits give low values 0.99 and 0.987 and 0.97 | locus YHR079C, strain IRE1 (second series), hits give low values 0.996 | locus YHR079C, strain IRE1, hits give low values 0.99 and 0.969 | locus YHR094C, strain hxt1, hits give low values 0.985 | locus YHR129C, strain ARP1, hits give low values 0.99 | locus YHR142W, strain chs7, hits give low values 0.983 and 1 | locus YHR200W, strain rpn10, hits give low values 0.982 | locus YIL066C, strain RNR3, hits give low values 0.965 | locus YIL073C, strain SPO22, hits give low values 0.944 | locus YIL125W, strain kgd1, hits give low values 0.996 | locus YIR030C, strain dcg1, hits give low values 0.987 | locus YJL092W, strain hpr5, hits give low values 1.01 and 1 | locus YJL095W, strain BCK1 (second series), hits give low values 0.991 and 1.01 | locus YJL095W, strain BCK1, hits give low values 0.992 and 1.01 and 0.971 | locus YJL115W, strain asf1, hits give low values 1.01 | locus YJL129C, strain trk1, hits give low values 0.974 and 1 | locus YJL134W, strain LCB3, hits give low values 0.984 | locus YJL154C, strain vps35, hits give low values 1.01 | locus YJL164C, strain tpk1, hits give low values 1 and 0.973 | locus YJL166W, strain qcr8, hits give low values 1.02 and 1.01 | locus YJL168C, strain set2, hits give low values 0.995 | locus YJL187C, strain SWE1 (second series), hits give low values 0.998 | locus YJL187C, strain SWE1, hits give low values 1 and 0.99 | locus YJR043C, strain POL32, hits give low values 0.983 | locus YJR066W, strain TOR1, hits give low values 0.923 and 0.916

Source: PubChem BioAssay AID1159580 (chemical genetic matrix, 2015)
